Assay outcomes deposited in PubChem by National Center for Advancing Translational Sciences (NCATS).
Rows were chosen to be rich in hits. Some 19% of all compounds tested hit in one or more screens of this group.
IL-1B inflam inh – blocks inflammasome-driven IL-1 beta release; AID 743279; activity change, % at 57.5 µM; 360,000 tested, 4.7% active; THP-1 LPS/ATP IL-1B secretion, AlphaLISA, 16 h; active compounds read low; in the data active = activity change below about -50%; inconclusive = mostly about -30% to -49%
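THP-1 cells pretreated 1 hr with compounds (up to 57.5 uM final), then stimulated with LPS (250 ng/mL final) plus ATP (1.25 mM final); secreted IL-1B measured by AlphaLISA after 16 hr, decreased signal indicating inhibition.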
TDP1 cell noCPT – qHTS for Inhibitors of human tyrosyl-DNA phosphodiesterase 1 (TDP1): qHTS in cells in absence of CPT; DT40 Tdp1-/- hTDP1 cells, no CPT, ATP luminescence, 48 h; Potency, µM (titrated, usually from 46.2 µM), actives largely listed as inhibitors; 420,000 tested, 15% active; note: nearly all actives have a fitted effect of over 55% in size
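Compound effects on proliferation are scored in DT40 Tdp1-/-;hTDP1 cells in the absence of CPT. ATP levels (CellTiter-Glo luminescence) are recorded after a ≥48 hr, 37 °C incubation.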
TDP1 cell CPT – growth inhibition of DT40 Tdp1-/-;hTDP1 cells with camptothecin (screen for TDP1 inhibitors) | chicken DT40 Tdp1-/-;hTDP1 cells + 20 nM CPT, ATP luminescence, 48 h | Potency, µM (highest dose often 46.2 µM), hits mostly inhibitors | 420,000 tested, 12% active | AID 686979; note: nearly all actives have a fitted effect of over 55% in size
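Chicken DT40 Tdp1-/- cells stably complemented with human TDP1 were seeded at 400 cells/well in medium containing 20 nM camptothecin, exposed to pin-transferred compounds, and grown at 37 °C for at least 48 hr. Viability was read as ATP luminescence.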
uPA generation – blocks generation of uPA at the cell surface | cell surface uPA generation assay, qHTS | Potency, µM (titrated, usually from 38.3 µM), usual class: inhibitors | 330,000 tested, 0.31% active | AID 540303; active = well fitted inhibition curve with a large enough effect; inconclusive = small, poorly fitted or top-dose-only effect; inactive = no such curve, though single readings can be large or run the other way; tested in mouse RAW 264.7 cells; note: nearly all actives have a fitted effect of over 55% in size
HT1080 IDH1KD tx – HT-1080 IDH1 knockdown cell toxicity (counter line). HT-1080 IDH1 knockdown viability, ATP luminescence, 48 h. Potency, µM (titrated, usually from 46.1 µM), hits mostly cytotoxic. 360,000 tested, 2% active
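Viability of IDH1-knockdown HT-1080 fibrosarcoma cells was assessed by CellTiter-Glo after 48 h at 37 °C with titrated compound; concentration-effect curves were classified by fit quality and response size.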
HT1080-NT tox – kills 2HG-producing HT-1080-NT fibrosarcoma cells | HT-1080-NT fibrosarcoma viability, CellTiter-Glo ATP luminescence, 48 h | Potency, µM (highest dose often 46.1 µM), most hits filed as cytotoxic | 360,000 tested, 1.6% active | AID 686970;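 note: NT is the 2HG producing partner of a matched IDH1 knockdown line; nearly all actives have a fitted effect of over 55% in size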
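Viability by CellTiter-Glo luminescence after 48 h compound exposure at 37C of HT-1080-NT cells (750/well, RPMI, 5% FBS). % activity scaled between DMSO wells and medium-only wells, then curve-fitted and categorized by curve class.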
Each line names hits and unclear results; the compound was inactive in the other large screens. Unless noted, calls come from the whole dose curve; as a rule, active = well fitted curve in the direction sought with a large enough effect; inconclusive = small, poorly fitted or top-dose-only effect, or another doubt; inactive = no such curve, though single readings can be large; an effect the other way counts as inactive or inconclusive.

Nc1c(C(=O)CSc2nc3ccccc3o2)c(=O)[nH]c(=O)n1C1CC1	TDP1 cell noCPT inconclusive, TDP1 cell CPT inconclusive, uPA generation inconclusive, HT1080 IDH1KD tx inconclusive
COc1ccc(CNC(=O)Cn2c(-c3ccccc3)cc(C(C)=O)c2C)cc1OC	TDP1 cell noCPT inconclusive, TDP1 cell CPT 10µM (no result: IL-1B inflam inh, uPA generation, HT1080 IDH1KD tx, HT1080-NT tox)
CCOC(=O)C(=O)N(C)c1c(CC)nc2c(OCc3cccc(OC)c3)cccn12	none (no result: uPA generation)
CCS(=O)(=O)N1Cc2cc(C(=O)NCCOC)nc(-c3cccc(-c4ccncc4)c3)c2[C@@H]1CCO	none (no result: uPA generation)
O=C(COC(=O)COc1cccc(Br)c1)Nc1ccc(F)cc1F	none
CCCC(=O)Nc1nc(-c2ccc(OC)cc2)cs1	TDP1 cell noCPT inconclusive, TDP1 cell CPT inconclusive
O=C(CN1C2=NCCN2c2ccccc21)C12CC3CC(CC(C3)C1)C2	IL-1B inflam inh inconclusive, TDP1 cell noCPT 16µM, TDP1 cell CPT 21µM, HT1080-NT tox 21µM
N#Cc1cccc(NC(=O)c2cc(C3CCCCN3C(=O)c3ccc4c(c3)CCO4)on2)c1 (stereo not given)	TDP1 cell noCPT inconclusive, TDP1 cell CPT inconclusive (no result: uPA generation)
CCC(Oc1ccccc1F)C(=O)Nc1c(C(=O)c2ccccc2)oc2ccccc12 (stereo not given)	TDP1 cell noCPT inconclusive (no result: IL-1B inflam inh, uPA generation, HT1080 IDH1KD tx, HT1080-NT tox)
CCCCC1(c2ccc(F)cc2)NC(=O)N(CC(=O)N2CCN(C(=O)c3ccco3)CC2)C1=O (stereo not given)	none
COc1cc(NC(=O)CCc2c(C)nc3c(-c4ccc(F)cc4)c(C)nn3c2C)cc(OC)c1OC	TDP1 cell noCPT 6.51µM, TDP1 cell CPT 5.17µM (no result: IL-1B inflam inh, uPA generation, HT1080 IDH1KD tx, HT1080-NT tox)
O=C(NCc1ccc(F)cc1)c1cccc2c1C(=O)c1ccc(N3CCOCC3)cc1S2(=O)=O	TDP1 cell noCPT inconclusive, TDP1 cell CPT 23.1µM
Fc1ccc(C(c2ccc(F)cc2)N2CCN(C/C=C/c3ccccc3)CC2)cc1	TDP1 cell noCPT 23µM, TDP1 cell CPT 3.7µM, HT1080 IDH1KD tx inconclusive, HT1080-NT tox inconclusive
O=P(C(=S)Nc1ccccc1Cl)(c1ccccc1)c1ccccc1	TDP1 cell noCPT 15µM, TDP1 cell CPT 9.2µM (no result: uPA generation)
COc1ccc(CCNC(=O)CCN2C(=O)C3CC=CCC3C2=O)cc1OC (stereo not given)	TDP1 cell noCPT 23µM, TDP1 cell CPT inconclusive
CCN(CC)S(=O)(=O)c1cccc(NC(=O)COc2ccc(C#N)cc2OC)c1	TDP1 cell noCPT 23.1µM, TDP1 cell CPT inconclusive
CCN(CCC(=O)Nc1ccc(Br)c(C)c1)Cc1ccccc1	IL-1B inflam inh inconclusive, TDP1 cell noCPT 29µM, TDP1 cell CPT inconclusive, HT1080 IDH1KD tx inconclusive, HT1080-NT tox 15µM
C=CCNc1nnnc2c1sc1nc(N3CCOCC3)c3c(c12)CCCC3	TDP1 cell noCPT 13µM
Cc1cc(C)c2c(=O)cc(C(=O)Nc3sc4c(c3C(=O)NCC3CCCO3)CCCC4)oc2c1 (stereo not given)	none (no result: IL-1B inflam inh, uPA generation, HT1080 IDH1KD tx, HT1080-NT tox)
NS(=O)(=O)c1ccc(CNC(=S)NC2CC2)cc1	none
Cc1ccc(CNc2nc3ccccc3n2C)cc1	TDP1 cell noCPT inconclusive, uPA generation 4µM
Cc1ccc(SC[C@H](Cc2ccccc2)N2CC[C@@H](C)CCC2=O)cc1	TDP1 cell noCPT 13µM, TDP1 cell CPT 11µM
COc1ccc(N2CCN(Cc3nc4c(c(=O)[nH]c(=O)n4C)n3Cc3ccccc3)CC2)cc1	none (no result: IL-1B inflam inh, uPA generation, HT1080 IDH1KD tx, HT1080-NT tox)
CCSc1nnc(NC(=O)C(CC)(C(F)(F)F)C(F)(F)F)s1	TDP1 cell noCPT 18µM, TDP1 cell CPT inconclusive, HT1080 IDH1KD tx inconclusive, HT1080-NT tox inconclusive
CCn1c(/C(C#N)=C/c2ccccc2Cl)nc2ccccc21	TDP1 cell noCPT 26µM, TDP1 cell CPT inconclusive (no result: IL-1B inflam inh, uPA generation, HT1080 IDH1KD tx, HT1080-NT tox)
COc1ccc(C(=O)C2CCCN(C(=O)c3noc4c3CCCC4)C2)cc1F (stereo not given)	TDP1 cell noCPT 18µM, TDP1 cell CPT inconclusive
CCC(C)c1ccc(OCC(=O)NNC(=O)C2CCCCC2)cc1 (stereo not given)	none
CCCCn1c(Cn2nc(C(=O)O)c3ccccc3c2=O)nc2cc(S(N)(=O)=O)ccc21	none
CC(=O)c1cc(-c2ccc(F)cc2)n(CC(=O)NCc2cccs2)c1C	TDP1 cell noCPT inconclusive, TDP1 cell CPT inconclusive, HT1080 IDH1KD tx inconclusive, HT1080-NT tox inconclusive
COc1cc(NC(=O)COc2ccc([N+](=O)[O-])cc2)ccc1NC(=O)c1ccco1	IL-1B inflam inh inconclusive (no result: uPA generation)
Cc1ccc(-c2nc3ccc(Cl)cn3c2Cc2cccc(Cl)c2)cc1	TDP1 cell noCPT 16.4µM, TDP1 cell CPT inconclusive, HT1080 IDH1KD tx inconclusive, HT1080-NT tox inconclusive (no result: uPA generation)
Cc1nn(-c2ccc(F)cc2)c(Cl)c1/C=N/NC(=O)c1cccs1	TDP1 cell noCPT inconclusive, TDP1 cell CPT inconclusive, HT1080-NT tox inconclusive
CC1CN(c2ccc([N+](=O)[O-])c(NCCOc3ccccc3)c2)CC(C)N1 (stereo not given)	IL-1B inflam inh -59.2, TDP1 cell noCPT inconclusive, TDP1 cell CPT inconclusive, HT1080 IDH1KD tx 20.6µM, HT1080-NT tox 16.4µM
COc1ccc(N2CCN(C(=O)c3c(-c4c(F)cccc4Cl)noc3C)CC2)cc1	none
O=C(Cc1ccccc1[N+](=O)[O-])N1CCN(c2ccc(F)cc2)CC1	none
CCc1ccc(NC(=O)C(=O)NCC(c2cccnc2)N2CCN(c3ccc(F)cc3)CC2)cc1 (stereo not given)	TDP1 cell noCPT 3.66µM, TDP1 cell CPT inconclusive (no result: IL-1B inflam inh, uPA generation, HT1080 IDH1KD tx, HT1080-NT tox)
O=C(c1ccc2c(c1)OCO2)N1CCN(c2ccccc2F)CC1	none
O=C(O)c1cccc2c1C(=O)c1ccc(-c3ccc(Cl)c(C(F)(F)F)c3)cc1S2(=O)=O	IL-1B inflam inh -77.7
O=C(NC1CCCC1)c1cnn(-c2ccc(F)cc2F)c1C1CCNCC1	TDP1 cell noCPT inconclusive (no result: IL-1B inflam inh, uPA generation, HT1080 IDH1KD tx, HT1080-NT tox)
S=C1NCN(Cc2cccnc2)CN1	none
CCn1cc(C(=O)NCCc2ccc(OC)c(OC)c2)c(=O)c2cc(S(=O)(=O)N3CCc4ccccc4C3)ccc21	TDP1 cell noCPT 26µM, TDP1 cell CPT inconclusive (no result: IL-1B inflam inh, uPA generation, HT1080 IDH1KD tx, HT1080-NT tox)
N#CC(C#N)=C1C=CC=CN1/C(=C\c1ccco1)C(=O)c1ccccc1	IL-1B inflam inh -98.3, TDP1 cell noCPT 1.46µM, TDP1 cell CPT 1.3µM, HT1080 IDH1KD tx inconclusive, HT1080-NT tox inconclusive
CCOc1ccc(N=c2scc(-c3ccccc3)n2CCO)cc1	IL-1B inflam inh -66, TDP1 cell noCPT 23µM, TDP1 cell CPT 16µM, HT1080-NT tox inconclusive
